Source: PubChem BioAssay (The Scripps Research Institute Molecular Screening Center)
An excerpt weighted towards active compounds, which were near 3.5% of everything screened.
MITF inh: inhibitors of human MITF | O75030 | AlphaScreen MITF homodimerization, bead proximity signal | inhibition, % at 2.6 µM | 650,000 tested, 0.91% active; in the data active = inhibition above about 50%
FBW7 activator: activators of human E3 ligase FBW7 | 650,000 tested, 0.13% active | Q969H0 | AID 1259310 | normalized activity (activation), % at 26.1 µM | AlphaScreen FBW7–phospho-cyclin E peptide binding, activator screen; in the data active = normalized activity above about 1.9%;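 note: purified mutant Fbw7 with reduced substrate affinity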
Target sequence (Q969H0 whole entry, looked up): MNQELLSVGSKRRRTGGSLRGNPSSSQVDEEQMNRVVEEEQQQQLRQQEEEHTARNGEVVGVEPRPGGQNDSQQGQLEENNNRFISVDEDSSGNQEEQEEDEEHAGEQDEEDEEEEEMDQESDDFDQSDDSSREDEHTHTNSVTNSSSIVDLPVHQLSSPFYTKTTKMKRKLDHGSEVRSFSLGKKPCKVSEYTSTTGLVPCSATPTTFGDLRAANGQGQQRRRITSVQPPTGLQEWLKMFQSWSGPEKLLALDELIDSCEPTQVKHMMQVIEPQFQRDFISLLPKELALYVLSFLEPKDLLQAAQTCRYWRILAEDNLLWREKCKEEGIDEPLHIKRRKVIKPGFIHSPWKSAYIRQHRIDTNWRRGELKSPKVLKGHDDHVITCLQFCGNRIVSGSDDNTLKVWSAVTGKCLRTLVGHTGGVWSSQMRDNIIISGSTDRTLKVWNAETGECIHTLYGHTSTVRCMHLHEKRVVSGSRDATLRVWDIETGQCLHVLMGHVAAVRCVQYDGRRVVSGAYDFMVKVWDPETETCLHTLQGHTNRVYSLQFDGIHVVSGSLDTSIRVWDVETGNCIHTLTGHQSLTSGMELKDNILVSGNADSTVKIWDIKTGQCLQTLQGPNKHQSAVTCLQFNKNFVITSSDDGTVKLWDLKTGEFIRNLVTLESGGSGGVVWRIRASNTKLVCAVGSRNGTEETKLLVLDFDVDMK
GPR151 ag: human GPR151 activation. activation, % at 11.2 µM. PathHunter beta-arrestin GPR151 cells, luminescence. Q8TDV0. 650,000 tested, 1% active; in the data active = activation above about 4.9%
TEAD-YAP inh: TEAD-YAP interaction inhibition; HEK-TIYL cells, TEAD-Gal4/YAP UAS-luciferase luminescence; inhibition, % at 9.12 µM; 640,000 tested, 1.4% active; in the data active = inhibition above about 32%
Large screens that a line does not name were inactive.

O=C(Nc1ccc(-c2nc3ccccc3o2)cc1)C1CCN(CCCn2cccn2)CC1	TEAD-YAP inh 77.6
COc1ccc(SCCC(=O)Nc2nc3ccccc3s2)cc1	none
Cc1ccc(Cl)cc1N1CCN(C(=O)c2nc(-c3cccnc3)no2)CC1	none
COc1cccc(OC)c1C(=O)N1C[C@@H]2C[C@H]1C(=O)N2c1ccccc1Cl	TEAD-YAP inh 33.2
CC(NC(=O)CCl)C1COc2ccccc2O1 (centres undefined)	TEAD-YAP inh 36.7
CCOc1ccc2c(c1)C(C)=CC(C)(C)N2S(=O)(=O)c1ccc(Cl)cc1	TEAD-YAP inh 60
O=C(Cc1ccccc1Cl)Nc1nc2c(s1)CCCC2	none
NC(=O)Cc1cc(=O)oc2cc(O)ccc12	none
CC(=O)Nc1ccc2nc(C(F)(F)F)[nH]c2c1	none
COc1ccc(NC(=O)NC(=O)c2c(Cl)ccc(Cl)c2OC)cc1	TEAD-YAP inh 37.5
CC(C)(C)C1CCC(OC(=O)Nc2ccc3ccccc3c2)CC1 (centres undefined)	TEAD-YAP inh 80
O=C(Nc1ccc2c(c1)OCCO2)c1ccccc1O	TEAD-YAP inh 56
c1ccc(-n2cnc3c(Nc4ccc5c(c4)OCO5)nc(Nc4ccc5ncccc5c4)nc32)cc1	FBW7 activator 7.1
CCNC(=O)Nc1cc2nc(C)n(Cc3ccccc3)c2nc1C	none
COc1ccc(CCNc2nc(C)nc3sc(C)c(C)c23)cc1OC	TEAD-YAP inh 36.8
COc1ccc(CC2(CO)CCN(S(=O)(=O)c3cc(C)cs3)CC2)cc1	none
O=C1NC(=O)N(c2ccc([N+](=O)[O-])cc2)C(=O)/C1=C/c1ccco1	MITF inh 78
COc1cc(C(=O)COC(=O)c2ccc(Cl)cc2N)cc(OC)c1OC	TEAD-YAP inh 52.9
Cc1cncc2cccc(NC3CCCN(C(=O)c4cccc(Br)c4)C3)c12 (centres undefined)	none
Cn1c(NC(=O)CC(c2ccccc2)c2ccccc2)cc(=O)n(C)c1=O	none
COc1ccc(CC(=O)NCc2ccsc2)cc1	TEAD-YAP inh 35
CCOc1ccc(-c2[nH]nc3c2C(c2ccccc2OC)C(C#N)=C(N)O3)c(OCC)c1 (centres undefined)	none
CCOc1ccc(Nc2nc(Nc3ccc(NC(C)=O)cc3)nc(C)c2[N+](=O)[O-])cc1	TEAD-YAP inh 44
CN(C)c1ccc(/C=c2\sc3nc4ccccc4n3c2=O)cc1	TEAD-YAP inh 73.9
CCc1ccc(/C=N\NC(=O)C2CC(=O)N(c3ccc(OC)cc3)C2)cc1 (centres undefined)	TEAD-YAP inh 47.5
COc1ccc(C(=O)CSc2nc3sc4c(c3c(=O)n2-c2ccccc2)CCC4)cc1OC	none
COc1ccc(C(=O)Nc2ccc(O)cc2C(=O)O)c(OC)c1	none
Cc1cccc2sc(NC(=O)Cn3c(=O)c4ccccc4n(C)c3=O)nc12	none
CCCNC(=O)c1cccc(N2CCC(N3CCOCC3)CC2)n1	none
COc1cc2[nH]c(=S)n(NC(=O)c3ccccc3)c(=O)c2cc1OC	none
CCOC(=O)c1[nH]c(C)c(C(=O)Nc2ccccc2OC)c1C	TEAD-YAP inh 59
COc1ccccc1-c1cnn2c(N3CCCCC3CCO)ccnc12 (centres undefined)	none
Cc1cc(C(=O)Nc2ccc3c(c2)OCO3)on1	none
O=C(COC(=O)c1ccccc1NC(=O)c1ccccc1)c1ccc(Cl)cc1	none
COc1ccc(-c2csc(NC(=O)c3ccccc3NS(=O)(=O)c3ccc(C)cc3)n2)cc1	TEAD-YAP inh 38
COc1ccccc1NC(=O)C1=C(C)NC2=C(C(=O)CC(C)(C)C2)C1c1cccc(O)c1 (centres undefined)	FBW7 activator 2.4
Cc1nc2c(ccc3nc(NC(=O)CCc4ccccc4)sc32)s1	TEAD-YAP inh 47.8
CCSc1nnc(C2CCN(CC(=O)Nc3cccc4ccccc34)CC2)n1C	FBW7 activator 2.8
C=CCN1CCN(c2c(NC(=O)c3ccc(Br)o3)ccc(Cl)c2Cl)CC1	none
O=C(N/N=C/c1ccc(/C=N/NC(=O)c2ccccc2O)cc1)c1ccccc1O	TEAD-YAP inh 59.0
O=c1c2sccc2nc(SCc2ccccc2Cl)n1CCN1CCCC1	none
Cc1cncc2cccc(NC3CCCN(C(=O)C(O)c4ccc(F)cc4)C3)c12 (centres undefined)	TEAD-YAP inh 45
O=C(Nc1ccc(N2CCOCC2)cc1)c1cc([N+](=O)[O-])ccc1Br	TEAD-YAP inh 43
CC(O)c1nc2cc([N+](=O)[O-])ccc2n1CCO (centres undefined)	none
Cn1nc(CC(=O)NCC2COc3ccccc3O2)c2ccccc2c1=O (centres undefined)	TEAD-YAP inh 36
COc1ccc(S(=O)(=O)N2CCN(Cc3cc(OC)ccc3OC)CC2)cc1	none
COc1cc(OC)cc(-c2cc3nc(C)c(CCC(=O)O)c(C)n3n2)c1	TEAD-YAP inh 56
CC(=O)c1c(C)[nH]c(C(=O)CN2C(=O)c3ccccc3S2(=O)=O)c1C	TEAD-YAP inh 41
COc1cccc(Nc2nc(N3CCN(C)CC3)nc3c2cnn3C)c1	TEAD-YAP inh 42.8
Cc1ccc(C)c(C(=O)COC(=O)c2ccc(NC(=O)c3ccc(Cl)cc3Cl)cc2)c1	none
COc1ccc(N2C(=O)C3ON(c4ccccc4)C(c4ccc(Cl)cc4Cl)C3C2=O)cc1 (centres undefined)	none
OC(COc1ccc(Cl)cc1)CN1C2=NCCN2c2ccccc21 (centres undefined)	TEAD-YAP inh 40
Cc1cnc(Nc2ncccn2)nc1Nc1ccc(N2CCOCC2)cc1	none
CN(C)S(=O)(=O)N1CCC(Oc2cccc(C(=O)NC3CCCCC3)c2)CC1	TEAD-YAP inh 43.3
CN(C)S(=O)(=O)N1CCC(Oc2ccc(C(=O)NC3CCCCC3)cc2)CC1	none
Cc1cc(N2CCN(C)CC2)nc2ccc(NC(=O)/C=C/c3ccc4c(c3)OCO4)cc12	none
COc1ccc(NC(=O)c2cnc(N3CCN(c4ccccn4)CC3)c3ccccc23)cc1Cl	none
COc1ccc(CNc2nc(C)c(-c3ccn(CCO)n3)s2)c(OC)c1OC	none
Cc1ccc(-c2cc(C(F)(F)F)n3ncc(C(=O)Nc4cc(Cl)ccc4O)c3n2)cc1	none
COc1cccc(/C(C)=N/NC(=O)c2cc(-c3ccncc3)nc3ccccc23)c1	TEAD-YAP inh 49
O=C(NCc1ccncc1)c1ccc2cncc(-c3ccccc3)c2n1	TEAD-YAP inh 71
CCc1ccc(C(=O)/C=C/Nc2cccc(O)c2)cc1	TEAD-YAP inh 96
COc1ccc(C2(C(=O)NC(C)c3nc(-c4ccncc4)n[nH]3)CC2)cc1 (centres undefined)	TEAD-YAP inh 63.9
Cc1cc2c(cc1C)C(c1cccc([N+](=O)[O-])c1)CC(=O)N2 (centres undefined)	none
Cn1cc(-c2ccc3cnc(Nc4ccc(C(=O)N5CCOCC5)cc4)nc3c2)cn1	TEAD-YAP inh 71
C=CCn1c(Cl)c(/C=N/NC(=O)OCC)s/c1=N\S(=O)(=O)c1cccs1	TEAD-YAP inh 45
FC(F)(F)c1cccc(NCc2cn3cccnc3n2)c1	FBW7 activator 2.3
O=C(Nc1ccccc1-c1nc2ccccc2[nH]1)C1COc2ccccc2O1 (centres undefined)	none
c1cncc(-c2cc(-c3c[nH]c4ccccc34)[nH]n2)c1	none
CCC(=O)/C=C/n1c(=S)oc2ccccc21	TEAD-YAP inh 55
Cn1c(Nc2nc(NC3CC3)c3ncn(-c4ccccc4)c3n2)nc2ccccc21	TEAD-YAP inh 47
